Among all 5,500 compounds or so, about 2,000 (36%) were called active. Not shown: some 18% with an inconclusive outcome. No stated cut-off is given here; in the data, active means normalized growth mostly below about 0.91 (no sharp cut-off); inconclusive means no clear call, values can overlap the other calls; inactive means mostly above about 0.92. Some of the results follow.
Test: chemical genetic growth profiling, strain panel (AID 1159580);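 further: tested at 20 µM; growth read once vehicle control cultures reached saturation at 30 °C; 1 = growth at the plate median or of vehicle wells; lower values mean less growth of the strain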
Conditions: growth OD

Measured: normalized growth

CC(C)(Oc1ccc(Cl)cc1)C(=O)O
inactive: S. cerevisiae deletion strains, locus YJR075W, strain HOC1, hits give low values 0.992 | S. cerevisiae deletion strains, locus YKL009W, strain mrt4, hits give low values 0.983 | S. cerevisiae deletion strains, locus YKL068W, hits give low values 0.967 | S. cerevisiae deletion strains, locus YKL085W, strain MDH1 (second series), hits give low values 0.981 | S. cerevisiae deletion strains, locus YKL085W, strain MDH1, hits give low values 0.981 | S. cerevisiae deletion strains, locus YKL160W, strain elf1, hits give low values 1.02 | S. cerevisiae deletion strains, locus YKL190W, strain CNB1, hits give low values 0.996 | S. cerevisiae deletion strains, locus YKR001C, strain vps1, hits give low values 0.973 | S. cerevisiae deletion strains, locus YKR026C, strain gcn3, hits give low values 1 | S. cerevisiae deletion strains, locus YKR091W, strain srl3, hits give low values 0.999 | S. cerevisiae deletion strains, locus YLL001W, strain dnm1, hits give low values 1 | S. cerevisiae deletion strains, locus YLL026W, hits give low values 1.01 | S. cerevisiae deletion strains, locus YLL041C, strain sdh2, hits give low values 0.996 | S. cerevisiae deletion strains, locus YLR027C, strain aat2, hits give low values 1.01 | S. cerevisiae deletion strains, locus YLR039C, strain RIC1, hits give low values 0.967 | S. cerevisiae deletion strains, locus YLR058C, strain SHM2, hits give low values 0.994 | S. cerevisiae deletion strains, locus YLR102C, strain apc9, hits give low values 0.987 | S. cerevisiae deletion strains, locus YLR221C, strain rsa3, hits give low values 0.981 | S. cerevisiae deletion strains, locus YLR258W, strain gsy2, hits give low values 1.03 | S. cerevisiae deletion strains, locus YLR262C, strain YPT6 (second series), hits give low values 1 | S. cerevisiae deletion strains, locus YLR262C, strain YPT6, hits give low values 0.948 | S. cerevisiae deletion strains, locus YLR268W, strain sec22, hits give low values 0.927 | S. cerevisiae deletion strains, locus YLR320W, strain mms22, hits give low values 0.98 | S. cerevisiae deletion strains, locus YLR330W, strain CHS5, hits give low values 0.985 | S. cerevisiae deletion strains, locus YLR342W, strain FKS1 (second series), hits give low values 1.06 | S. cerevisiae deletion strains, locus YLR342W, strain FKS1, hits give low values 1.03 | S. cerevisiae deletion strains, locus YLR357W, strain rsc2, hits give low values 1.03 | S. cerevisiae deletion strains, locus YLR370C, strain arc18, hits give low values 1.02 | S. cerevisiae deletion strains, locus YLR371W, strain rom2, hits give low values 0.98 | S. cerevisiae deletion strains, locus YLR384C, strain iki3, hits give low values 0.991 | S. cerevisiae deletion strains, locus YLR418C, strain cdc73, hits give low values 1 | S. cerevisiae deletion strains, locus YML016C, strain PPZ1, hits give low values 0.995 | S. cerevisiae deletion strains, locus YML032C, strain rad52, hits give low values 0.958 | S. cerevisiae deletion strains, locus YML120C, strain ndi1, hits give low values 0.983 | S. cerevisiae deletion strains, locus YML124C, strain tub3, hits give low values 0.99 | S. cerevisiae deletion strains, locus YMR058W, strain fet3, hits give low values 1.01 | S. cerevisiae deletion strains, locus YMR078C, strain ctf18, hits give low values 0.978 | S. cerevisiae deletion strains, locus YMR125W, strain sto1, hits give low values 1.05 | S. cerevisiae deletion strains, locus YMR129W, hits give low values 1.02 | S. cerevisiae deletion strains, locus YMR205C, strain PFK2, hits give low values 0.991 | S. cerevisiae deletion strains, locus YMR223W, strain ubp8, hits give low values 1.03 | S. cerevisiae deletion strains, locus YMR231W, strain pep5, hits give low values 0.999 | S. cerevisiae deletion strains, locus YMR263W, strain SAP30, hits give low values 0.985 | S. cerevisiae deletion strains, locus YMR307W, strain GAS1, hits give low values 1.09 | S. cerevisiae deletion strains, locus YNL067W, strain RPL9B, hits give low values 0.977 | S. cerevisiae deletion strains, locus YNL071W, strain lat1, hits give low values 1.02 | S. cerevisiae deletion strains, locus YNL128W, strain TEP1, hits give low values 0.996 | S. cerevisiae deletion strains, locus YNL153C, strain GIM3, hits give low values 0.979 | S. cerevisiae deletion strains, locus YNL209W, strain ssb2, hits give low values 1.02 | S. cerevisiae deletion strains, locus YNL233W, strain BNI4, hits give low values 0.994 | S. cerevisiae deletion strains, locus YNL248C, strain rpa49, hits give low values 1.05 | S. cerevisiae deletion strains, locus YNL250W, strain rad50, hits give low values 0.985 | S. cerevisiae deletion strains, locus YNL271C, strain bni1, hits give low values 0.983 | S. cerevisiae deletion strains, locus YNL298W, strain CLA4, hits give low values 0.963 | S. cerevisiae deletion strains, locus YNL307C, strain MCK1, hits give low values 0.976 | S. cerevisiae deletion strains, locus YNL322C, strain KRE1 (second series), hits give low values 0.996 | S. cerevisiae deletion strains, locus YNL322C, strain KRE1, hits give low values 0.995 | S. cerevisiae deletion strains, locus YNR049C, strain mso1, hits give low values 1.01 | S. cerevisiae deletion strains, locus YNR052C, strain pop2, hits give low values 0.98 | S. cerevisiae deletion strains, locus YOL006C, strain TOP1, hits give low values 0.941 | S. cerevisiae deletion strains, locus YOL012C, strain htz1 0.835 | S. cerevisiae deletion strains, locus YOL147C, strain pex11, hits give low values 0.987 | S. cerevisiae deletion strains, locus YOR001W, strain rrp6, hits give low values 0.962 | S. cerevisiae deletion strains, locus YOR061W, strain CKA2, hits give low values 0.995 | S. cerevisiae deletion strains, locus YOR069W, strain VPS5, hits give low values 0.991 | S. cerevisiae deletion strains, locus YOR070C, strain gyp1, hits give low values 1.01 | S. cerevisiae deletion strains, locus YOR080W, strain dia2, hits give low values 1.01 | S. cerevisiae deletion strains, locus YOR083W, strain WHI5, hits give low values 0.985 | S. cerevisiae deletion strains, locus YOR106W, strain vam3, hits give low values 1.04 | S. cerevisiae deletion strains, locus YOR136W, strain idh2, hits give low values 0.989 | S. cerevisiae deletion strains, locus YOR144C, strain elg1, hits give low values 0.982 | S. cerevisiae deletion strains, locus YOR184W, strain ser1, hits give low values 0.964 | S. cerevisiae deletion strains, locus YOR265W, strain rbl2, hits give low values 1.01 | S. cerevisiae deletion strains, locus YOR270C, strain vph1, hits give low values 1.09 | S. cerevisiae deletion strains, locus YOR290C, strain snf2, hits give low values 1.03 | S. cerevisiae deletion strains, locus YOR316C, strain cot1, hits give low values 0.962 | S. cerevisiae deletion strains, locus YPL051W, strain arl3, hits give low values 1.04 | S. cerevisiae deletion strains, locus YPL055C, strain LGE1, hits give low values 0.996 | S. cerevisiae deletion strains, locus YPL078C, strain atp4, hits give low values 1.05 | S. cerevisiae deletion strains, locus YPL106C, strain sse1, hits give low values 1.06 | S. cerevisiae deletion strains, locus YPL240C, strain hsp82, hits give low values 1 | S. cerevisiae deletion strains, locus YPL241C, strain CIN2, hits give low values 0.994 | S. cerevisiae deletion strains, locus YPR119W, strain clb2, hits give low values 0.971 | S. cerevisiae deletion strains, locus YPR141C, strain kar3, hits give low values 0.982 | S. cerevisiae deletion strains, locus YPR163C, strain tif3, hits give low values 0.975 | S. cerevisiae deletion strains, locus YPR167C, strain met16, hits give low values 0.966 | S. cerevisiae deletion strains, strain wtn01, hits give low values 0.955 | S. cerevisiae strains, strain wild type, hits give low values 0.995

Reference: PubChem BioAssay AID1159580 (chemical genetic matrix, 2015)
